Assay [1] in a line: NCI Yeast Anticancer Drug Screen. Data for the rad50 strain (AID 155).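 Further: 0% = growth of vehicle-only cultures of the same strain.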 The note with it: S. cerevisiae rad50 strain growth inhibition, stronger effect = higher value. Summed up:
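Inhibition values express reduced yeast growth in compound-treated cultures relative to vehicle-treated controls.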

A short description of assay [2]: NCI Yeast Anticancer Drug Screen. Data for the mec2-1 strain (AID 157). The note with it: S. cerevisiae mec2-1 strain, stronger effect = higher value. Summed up:
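Cells of the genetically defined mec2-1 yeast strain are incubated with test compound. Inhibition of growth is calculated against vehicle-treated controls.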

The nature of assay [3]: NCI Yeast Anticancer Drug Screen. Data for the sgs1 mgt1 strain (AID 161).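 Further: 0% = growth of cultures given vehicle only.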 The note with it: S. cerevisiae sgs1 mgt1 strain, stronger effect = higher value. Summed up:
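Mutant yeast exposed to compound; growth scored against vehicle-only wells.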

Assay [4] can be described thus: NCI Yeast Anticancer Drug Screen. Data for the cln2 rad14 strain (AID 165).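 Further: 0% = growth equal to vehicle treated cultures.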 The following applies: S. cerevisiae cln2 rad14 strain, stronger effect = higher value. In short, it runs like this:
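The screen exposed genetically defined yeast (cln2 rad14) to test compounds and scored growth inhibition relative to vehicle-treated controls.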

Assay [5] in a line: NCI Yeast Anticancer Drug Screen. Data for the bub3 strain (AID 167). The note with it: S. cerevisiae bub3 mutant strain, stronger effect = higher value. Summed up: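 Steps: expose the mutant yeast strain to compound; grow alongside vehicle-treated cultures; measure growth; express inhibition against the vehicle cultures.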
Assay [6] in a line: NCI Yeast Anticancer Drug Screen. Data for the mlh1 rad18 strain (AID 175). The following applies: S. cerevisiae mlh1 rad18 strain growth inhibition, stronger effect = higher value. Summed up: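 Compound-treated yeast growth, normalised to vehicle controls. Strain bears defined DNA repair mutations.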
The mark [7] stands for this setting: at 5.0 µM (retest, dose inferred, filed as 0.5).
[8] abbreviates: at 50.0 µM (retest, dose inferred, filed as 5.0).

Values joined by “and” are separate entries in the source; they are usually repeats but may differ in a detail not shown here. Equal values may be shown once. The panel holds about 79,000 compounds, 15% with a hit somewhere; the sample as a whole holds those more often. The source holds several records for some structures; these can differ, active in one and inactive in another. Active and inactive are the calls of the source. No stated cut-off is given here; in the data, active means growth inhibition above about 70%; inactive means the rest.

On to `CCC1(O)C(=O)OCc2c1cc(C)[nH]c2=O` (centres undefined), for which the growth inhibition was -124% (inactive) in assay [1] (setting [7]); -25% (inactive) in assay [1] (setting [8]); 0.75% (inactive) in assay [1] (at 50.0 µM); -42% (inactive) in assay [2] (setting [7]); -45% (inactive) in assay [2] (setting [8]); 0.1% (inactive) in assay [2] (at 50.0 µM). Also, the growth inhibition in assay [3] (setting [7]) was -57% (inactive); in assay [3] (setting [8]), -45% (inactive); in assay [3] (at 50.0 µM) it was -5.5% (inactive); in assay [4] (setting [7]), -62% (inactive); in assay [4] (setting [8]), -64% (inactive); in assay [4] (at 50.0 µM) it was 23.9% (inactive). In addition, the growth inhibition was -75% (inactive) in assay [5] (setting [7]); -56% (inactive) in assay [5] (setting [8]); 4.45% (inactive) in assay [5] (at 50.0 µM); -157% (inactive) in assay [6] (setting [7]); -85% (inactive) in assay [6] (setting [8]); 4.95% (inactive) in assay [6] (at 50.0 µM).

Turning to `C/C1=C\[C@@H](O)C(=O)/C=C/C=C\c2csc(n2)[C@@H](C)NC(=O)C[C@@]2(CC1)S(=O)SC(=O)[C@]2(C)O` (some centres undefined), the growth inhibition in assay [1] (setting [7]) is 92% (active); in assay [1] (setting [8]), 98% (active); in assay [1] (at 50.0 µM), 91.6% (active); in assay [2] (setting [7]), 98% (active); in assay [2] (setting [8]), 99% (active); in assay [2] (at 50.0 µM), 92.5% (active). Also, the growth inhibition in assay [3] (setting [7]) is 90% (active); in assay [3] (setting [8]), 98% (active); in assay [3] (at 50.0 µM), 92.2% (active); in assay [4] (setting [7]) it was 97% (active); in assay [4] (setting [8]), 98% (active); in assay [4] (at 50.0 µM), 89.2% (active). Also, the growth inhibition in assay [5] (setting [7]) was 94% (active); in assay [5] (setting [8]), 98% (active); in assay [5] (at 50.0 µM), 90.3% (active); in assay [6] (setting [7]), 96% (active); in assay [6] (setting [8]), 98% (active); in assay [6] (at 50.0 µM), 85% (active).

As for `CC[C@@]1(O)C[C@H](OC2CC(N(C)C)C(OC3CC(O)C(OC4CCC(=O)C(C)O4)C(C)O3)C(C)O2)c2c(cc3c(c2O)C(=O)c2c(O)ccc(O)c2C3=O)[C@H]1C(=O)OC` (some centres undefined), the growth inhibition in assay [1] (setting [7]) was 95% (active) and 89% (active); in assay [1] (setting [8]), 98% (active); in assay [1] (at 50.0 µM) it was 88.1% (active) and 91.8% (active); in assay [2] (setting [7]) it was 95% (active) and 78% (active); in assay [2] (setting [8]), 99% (active); in assay [2] (at 50.0 µM), 91.2% (active) and 93.5% (active). In addition, the growth inhibition in assay [3] (setting [7]) was 95% (active) and 87% (active); in assay [3] (setting [8]) it was 99% (active) and 98% (active); in assay [3] (at 50.0 µM) it was 89.8% (active) and 92.3% (active); in assay [4] (setting [7]) it was 91% (active) and 71% (active); in assay [4] (setting [8]), 97% (active); in assay [4] (at 50.0 µM), 88.7% (active) and 91.2% (active). For the same molecule, the growth inhibition in assay [5] (setting [7]) is 92% (active) and 67% (inactive); in assay [5] (setting [8]) it was 98% (active); in assay [5] (at 50.0 µM), 89.3% (active) and 92.3% (active); in assay [6] (setting [7]), 96% (active) and 80% (active); in assay [6] (setting [8]), 98% (active); in assay [6] (at 50.0 µM) it was 88.2% (active) and 91.7% (active).

Regarding `COC1=C(C)C(=O)C2=C(C1=O)C(CO)N1C(C#N)C3CC4C(C1C2N1CCOC41)N3C` (centres undefined), the growth inhibition is 39% (inactive) in assay [1] (setting [7]); 51% (inactive) in assay [1] (setting [8]); 75.8% (active) and 75.5% (active) in assay [1] (at 50.0 µM); 9% (inactive) in assay [2] (setting [7]); 52% (inactive) in assay [2] (setting [8]); 85.8% (active) and 89.7% (active) in assay [2] (at 50.0 µM). In addition, the growth inhibition in assay [3] (setting [7]) was 20% (inactive); in assay [3] (setting [8]), 47% (inactive); in assay [3] (at 50.0 µM), 77.3% (active) and 77.7% (active); in assay [4] (setting [7]), 44% (inactive); in assay [4] (setting [8]) it was 80% (active); in assay [4] (at 50.0 µM), 85.1% (active) and 85% (active). For the same molecule, the growth inhibition was 19% (inactive) in assay [5] (setting [7]); 76% (active) in assay [5] (setting [8]); 83.2% (active) and 87.9% (active) in assay [5] (at 50.0 µM); 19% (inactive) in assay [6] (setting [7]); 49% (inactive) in assay [6] (setting [8]); 78.7% (active) and 81% (active) in assay [6] (at 50.0 µM).

`COC1(OC)C(Cl)=C(Cl)C(Cl)=C1Cl`: the growth inhibition in assay [1] (setting [7]) is 9% (inactive); in assay [1] (setting [8]), 95% (active); in assay [1] (at 50.0 µM), 46.4% (inactive); in assay [2] (setting [7]), -2% (inactive); in assay [2] (setting [8]), 84% (active); in assay [2] (at 50.0 µM) it was 46.5% (inactive). The growth inhibition in assay [3] (setting [7]) was -1% (inactive); in assay [3] (setting [8]) it was 91% (active); in assay [3] (at 50.0 µM) it was 75.2% (active); in assay [4] (setting [7]), 0% (inactive); in assay [4] (setting [8]), 42% (inactive); in assay [4] (at 50.0 µM), -9.85% (inactive). Moreover, the growth inhibition in assay [5] (setting [7]) is 2% (inactive); in assay [5] (setting [8]), 89% (active); in assay [5] (at 50.0 µM) it was 58.8% (inactive); in assay [6] (setting [7]), 4% (inactive); in assay [6] (setting [8]), 76% (active); in assay [6] (at 50.0 µM) it was 78.8% (active).

On to `C[As](c1ccc(Br)cc1)c1ccc(Br)cc1`, for which the growth inhibition was -4% (inactive) in assay [1] (setting [7]); 1% (inactive) in assay [1] (setting [8]); 3.6% (inactive) in assay [1] (at 50.0 µM); -2% (inactive) in assay [2] (setting [7]); 20% (inactive) in assay [2] (setting [8]); 25.8% (inactive) in assay [2] (at 50.0 µM). Besides, the growth inhibition in assay [3] (setting [7]) was 7% (inactive); in assay [3] (setting [8]), 46% (inactive); in assay [3] (at 50.0 µM), 75.5% (active); in assay [4] (setting [7]), -5% (inactive); in assay [4] (setting [8]), -18% (inactive); in assay [4] (at 50.0 µM) it was 52.1% (inactive). The growth inhibition in assay [5] (setting [7]) is 2% (inactive); in assay [5] (setting [8]) it was 44% (inactive); in assay [5] (at 50.0 µM) it was -14.2% (inactive); in assay [6] (setting [7]), 6% (inactive); in assay [6] (setting [8]), 22% (inactive); in assay [6] (at 50.0 µM), 53% (inactive).

As for `CC(=O)OC1CCC2(C)C3CCC4(C)C(OC(=O)c5ccccc5)CCC4C3CC(Br)C2(O)C1` (centres undefined), the growth inhibition was 35% (inactive) in assay [1] (setting [7]); 56% (inactive) in assay [1] (setting [8]); 87.1% (active) in assay [1] (at 50.0 µM); 27% (inactive) in assay [2] (setting [7]); 39% (inactive) in assay [2] (setting [8]); 87.9% (active) in assay [2] (at 50.0 µM). The growth inhibition is 44% (inactive) in assay [3] (setting [7]); 64% (inactive) in assay [3] (setting [8]); 89.5% (active) in assay [3] (at 50.0 µM); 40% (inactive) in assay [4] (setting [7]); 44% (inactive) in assay [4] (setting [8]); 90.8% (active) in assay [4] (at 50.0 µM). Moreover, the growth inhibition in assay [5] (setting [7]) is 45% (inactive); in assay [5] (setting [8]), 56% (inactive); in assay [5] (at 50.0 µM) it was 86.8% (active); in assay [6] (setting [7]) it was 42% (inactive); in assay [6] (setting [8]) it was 56% (inactive); in assay [6] (at 50.0 µM), 85.7% (active).

In the case of `CCCCCCC1CC2(Cl)C(Cl)=C(Cl)C1(Cl)C2(Cl)Cl` (centres undefined), the growth inhibition in assay [1] (setting [7]) was 32% (inactive); in assay [1] (setting [8]), 99% (active); in assay [1] (at 50.0 µM), 99.7% (active); in assay [2] (setting [7]), 34% (inactive); in assay [2] (setting [8]), 100% (active); in assay [2] (at 50.0 µM), 99.8% (active). For the same molecule, the growth inhibition in assay [3] (setting [7]) is 53% (inactive); in assay [3] (setting [8]) it was 99% (active); in assay [3] (at 50.0 µM) it was 99.8% (active); in assay [4] (setting [7]), 19% (inactive); in assay [4] (setting [8]), 99% (active); in assay [4] (at 50.0 µM) it was 99.6% (active). Further, the growth inhibition in assay [5] (setting [7]) was 20% (inactive); in assay [5] (setting [8]), 99% (active); in assay [5] (at 50.0 µM) it was 99.7% (active); in assay [6] (setting [7]) it was 54% (inactive); in assay [6] (setting [8]) it was 99% (active); in assay [6] (at 50.0 µM), 99.5% (active).
